Out of some 190,000 compounds screened, about 1,300 (0.68%) were called active. For the sample, actives were picked, then their nearest neighbours and some compounds at random. Unmarked numbers belong to inactive results. Rule as the data show it: active = inhibition above about 50%; inactive = the rest.
Target: Mannose-6-phosphate isomerase (Homo sapiens) (UniProt P34949)
Assay: human PMI inhibitors, high substrate, primary screen, biochemical, fluorescence intensity, high mannose 6-phosphate (AID 1220)
Settings: recombinant PMI enzyme, coupled fluorescence intensity; at 20 µM; active compounds read high

Mannose-6-phosphate isomerase (Homo sapiens), sequence (P34949 whole entry, looked up): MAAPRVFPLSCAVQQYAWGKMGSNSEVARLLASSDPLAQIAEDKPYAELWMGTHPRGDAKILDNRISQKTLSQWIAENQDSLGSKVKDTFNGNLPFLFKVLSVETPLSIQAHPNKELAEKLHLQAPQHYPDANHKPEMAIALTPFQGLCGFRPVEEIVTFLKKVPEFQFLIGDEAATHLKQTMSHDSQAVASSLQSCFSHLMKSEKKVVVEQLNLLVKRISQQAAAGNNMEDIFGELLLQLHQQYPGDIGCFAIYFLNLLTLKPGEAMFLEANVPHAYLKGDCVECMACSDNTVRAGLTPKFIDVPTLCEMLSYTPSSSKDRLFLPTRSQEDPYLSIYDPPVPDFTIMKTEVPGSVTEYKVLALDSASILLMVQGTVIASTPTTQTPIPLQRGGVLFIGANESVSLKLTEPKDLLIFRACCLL

Question: For CCN1/C(=C/c2ccc3ccccc3[n+]2CC)C=Cc2ccccc21, which inhibition is on record?
Answer: 17.7%

Question: With Cc1c(Cl)sn(-c2ccc(Cl)cc2)c1=O as the compound, how does the inhibition read?
Answer: -4.6%

Question: Which inhibition does the source give for COc1ccc(/C=C/C(=O)c2ccoc2)cc1 here?
Answer: 3.7%

Question: O=C1N/C(=C\c2ccccc2)C(O)=C1C=NCc1ccccc1 was tested. Which inhibition did it give?
Answer: -1.9%

Question: For CC1(C)NC(=O)N(CC(O)COc2ccc(-c3ccccc3)cc2)C1=O (configuration not stated), which inhibition is on record?
Answer: -0.4%

Question: How did the inhibition turn out when O=C(NCc1ccccc1)C1=C[C@@H](c2csc3ccccc23)C[C@@H](OCc2ccc(CO)cc2)O1 was run?
Answer: 44.5%

Question: For O=C1c2cccc3cccc(c23)C(=O)N1c1nccs1, which inhibition is on record?
Answer: 8.2%

Question: How did the inhibition turn out when O=C(c1ccc2c3c(cccc13)CC2)C1CCCN(Cc2ccncc2)C1 (configuration not stated) was run?
Answer: -2.1%

Question: Which inhibition does the source give for CCOC(=O)c1c(C)n(C)c2ccc(O)c(CN3CCC(C)CC3)c12 here?
Answer: 22.9%

Question: For O=C(Cc1ccc(Cl)cc1)N/N=C/c1cccs1, which inhibition is on record?
Answer: 15.1%

Question: For CC(C)(C)NC(=O)COC(=O)Cc1ccc(Cl)cc1, which inhibition is on record?
Answer: -0.9%

Question: With COC(=O)C1=C(C)N(Cc2ccc(C)cc2)C(=O)/C1=C\c1cc(OC)c(OC)c(OC)c1 as the compound, how does the inhibition read?
Answer: 23.1%

Question: How did the inhibition turn out when Cc1ccc(CNC(=O)c2cc3c(-c4ccc(Cl)cc4)nn(C)c3s2)o1 was run?
Answer: 12.8%

Question: Which inhibition does the source give for CCOc1ccc(NC(=S)N(CCN2CCOCC2)Cc2cc3cc4c(cc3[nH]c2=O)OCO4)cc1 here?
Answer: 61.3% (active)

Question: With Cc1nn(-c2nc3ccccc3s2)c(N)c1-c1ccc(Cl)cc1 as the compound, how does the inhibition read?
Answer: -4.7%

Question: With Nc1ccc2c3c(cccc13)CC2 as the compound, how does the inhibition read?
Answer: 64.4% (active)

Question: Which inhibition does the source give for Cc1cc(N2CCN(c3ccccc3)CC2)nc(-c2ccccc2O)n1 here?
Answer: 2.1%

Question: With COc1ccc2c(c1)O[C@H](c1ccc3c(c1)OCO3)[C@@H](O)C2=O as the compound, how does the inhibition read?
Answer: -2.7%

Question: Which inhibition does the source give for Cc1nn(C)c(Oc2ccc(Cl)cc2)c1C(=O)Nc1ccc(F)cc1F here?
Answer: 1.9%

Question: Which inhibition does the source give for CCC(C)N(C(=O)CSc1nc(-c2ccccc2)cs1)C1CCS(=O)(=O)C1 (configuration not stated) here?
Answer: 3.2%

Question: Which inhibition does the source give for Nc1ccccc1Nc1ccccc1 here?
Answer: -26.3%

Question: With CN1/C(=C\C(=O)c2ccco2)c2ccccc2CC1(C)C as the compound, how does the inhibition read?
Answer: -4.8%

Question: Which inhibition does the source give for O=C(CCN1CCN(c2ccccc2F)CC1)Nc1ccccc1F here?
Answer: -3.7%

Question: For COc1cc(CNc2ccc(O)cc2)cc(Br)c1OCc1ccccc1, which inhibition is on record?
Answer: 49.4%

Question: With Oc1c(C(Nc2nc3ccccc3s2)c2ccco2)ccc2cccnc12 (configuration not stated) as the compound, how does the inhibition read?
Answer: 34.8%

Question: How did the inhibition turn out when CC1=CC(=NOC(=O)c2cccc([N+](=O)[O-])c2)C=C(C)C1=O was run?
Answer: 19.6%

Question: How did the inhibition turn out when COc1ccc(CCNc2ccc(S(=O)(=O)N3CCCC3)cc2[N+](=O)[O-])cc1 was run?
Answer: -0.1%

Question: CN1CCN(C(=O)c2ccccc2NC(=O)C(C)(C)C)CC1 was tested. Which inhibition did it give?
Answer: 10.4%

Question: Cc1ccc(-c2cnc(-c3ccncc3)o2)cc1 was tested. Which inhibition did it give?
Answer: -3.1%

Question: For Cc1cc2nn(-c3cccc4ccccc34)nc2cc1N, which inhibition is on record?
Answer: 75.5% (active)

Question: With Cc1cnc(CN2CCc3c([nH]c4ccccc34)C2CC(C)C)[nH]1 (configuration not stated) as the compound, how does the inhibition read?
Answer: 11.2%

Question: Which inhibition does the source give for S=C(c1ccc2c(c1)OCO2)N1CCCCCC1 here?
Answer: 3.6%

Question: Which inhibition does the source give for CN1C(=S)SC(N(O)C(=O)Nc2ccc(Cl)c(Cl)c2)C1(C)C (configuration not stated) here?
Answer: 12.6%

Question: CCOC(=O)c1c(NCC2CCCO2)c2ccccc2[nH]c1=O (configuration not stated) was tested. Which inhibition did it give?
Answer: -10.2%

Question: How did the inhibition turn out when COC(=O)c1ccc(NC(=S)Nc2ccc(O)cc2)cc1 was run?
Answer: -3.3%

Question: Cc1cccc(C(=O)NC(NCCc2ccccc2)C(Cl)(Cl)Cl)c1 (configuration not stated) was tested. Which inhibition did it give?
Answer: 1.5%

Question: How did the inhibition turn out when COc1cc(C2C(C#N)=C(N)Oc3c2ccc2ccccc32)ccc1OCC(=O)Nc1ccc(C)cc1 (configuration not stated) was run?
Answer: 24.1%

Question: For Cc1ccc(SCCNC(=O)CN(c2ccc3c(c2)OCO3)S(C)(=O)=O)cc1, which inhibition is on record?
Answer: 13.2%

Question: With Cc1ccc(NC2c3ncccc3C(=O)N2c2ccccc2C)cc1C (configuration not stated) as the compound, how does the inhibition read?
Answer: -17.7%

Question: With CC12CN3CC(C)(CN(C1)C3c1c[nH]c3ccccc13)C2=O (configuration not stated) as the compound, how does the inhibition read?
Answer: 3.5%

Question: Which inhibition does the source give for C=CCOn1c(=O)c(-c2ccccc2)[n+]([O-])c2ccccc21 here?
Answer: 12%

Question: Which inhibition does the source give for COC(=O)c1ccccc1NC(=S)N1CCN(c2ccccn2)CC1 here?
Answer: 5.5%

Question: Cc1ccc(-n2ncc(C#N)c2/N=C/N2CCOCC2)cc1 was tested. Which inhibition did it give?
Answer: 14.1%

Question: How did the inhibition turn out when O=C(N/N=C\c1ccc(-c2ccccc2[N+](=O)[O-])o1)C1COc2cc3ccccc3cc2O1 (configuration not stated) was run?
Answer: 65.2% (active)

Question: How did the inhibition turn out when CC(C)C(c1nnnn1C1CCCCC1)N1CCCc2ccccc21 (configuration not stated) was run?
Answer: 8.3%

Question: Which inhibition does the source give for COc1ccc(N2CCC(CNC(=S)Nc3cccc(OC)c3)C2)cc1 (configuration not stated) here?
Answer: 45.4%

Question: For Cc1ccc(Nc2nc(Nc3ccc(C)cc3)nc(SC3=NCCS3)n2)cc1, which inhibition is on record?
Answer: 8.1%

Question: Cn1cnc2cc(NC(=O)c3ccc(Cl)cc3)ccc21 was tested. Which inhibition did it give?
Answer: -16.1%

Question: For CC(=O)Nc1ccc2c(c1)C(=O)c1ccccc1C2=O, which inhibition is on record?
Answer: -69.9%

Question: How did the inhibition turn out when CCC(=O)NC1=C(NC(C)c2ccccc2)C(=O)c2ccccc2C1=O (configuration not stated) was run?
Answer: -10.2%

Question: With CCCc1nc2c(sc3nc4c(cc32)COC(C)(C)C4)c(=O)n1CCN(CC)CC as the compound, how does the inhibition read?
Answer: -0.7%

Question: How did the inhibition turn out when CCOC(=O)c1c(C)n(C)c2ccc(O)c(CN3CCN(C)CC3)c12 was run?
Answer: 54.1% (active)

Question: Cc1ccc(OCC(=O)N/N=C\c2cn(C)c3ccccc23)c([N+](=O)[O-])c1 was tested. Which inhibition did it give?
Answer: 14%

Question: O=C1NC(=S)S/C1=C\c1ccc(SCc2ccccc2)o1 was tested. Which inhibition did it give?
Answer: 66.9% (active)

Question: For O=C(CS(=O)(=O)c1ccccc1)Nc1nc(-c2ccc(F)cc2)cs1, which inhibition is on record?
Answer: 8.2%

Question: How did the inhibition turn out when COc1ccc(C(=O)N2CCN(Cc3ccccc3C)CC2)cc1OC was run?
Answer: -3.6%

Question: Which inhibition does the source give for CCOC(=O)c1cnc(SC2CCc3ccccc3C2=O)nc1N (configuration not stated) here?
Answer: 53% (active)

Question: How did the inhibition turn out when CC(=O)N1CCN(CC(=O)Nc2cc(S(=O)(=O)N3CCOCC3)ccc2C)CC1 was run?
Answer: 2%

Question: How did the inhibition turn out when CC(=O)N1c2ccccc2C2(O)N=C(C)SC12 (configuration not stated) was run?
Answer: 52.8% (active)

Question: For O=S(=O)(NCCNc1ncc(C(F)(F)F)cc1Cl)C(F)(F)F, which inhibition is on record?
Answer: 6.3%

Question: Which inhibition does the source give for CCCn1c(SCC(=O)NCc2ccc(OC)cc2)n[nH]c1=O here?
Answer: 11.2%

Question: CCOC(=O)c1ccc2c(c1)N(CC(=O)N1CCCCC1)C(=O)C(C)(C)O2 was tested. Which inhibition did it give?
Answer: 5.7%

Question: With CC(C)Cc1ccc(/C=C/C(=O)N2CCCCC2)cc1 as the compound, how does the inhibition read?
Answer: 9.7%

Question: Which inhibition does the source give for COc1cc(N/C=C2\CC(=O)NC(C)=C2C#N)cc(OC)c1OC here?
Answer: 70.9% (active)

Question: For COc1ccc(OC)c(-n2c(-c3cccc(S(=O)(=O)N(C)C)c3)n[nH]c2=S)c1, which inhibition is on record?
Answer: 15.9%

Question: CCn1ncc([C@@H]2C[C@H]3CN(Cc4ccccc4C)C(=O)[C@]34CCCN24)c1C was tested. Which inhibition did it give?
Answer: 25.8%

Question: For O=C(NC(=S)Nc1cccc2ncccc12)c1ccccc1, which inhibition is on record?
Answer: 30.3%

Question: For COc1cccc(OC)c1C(=O)Oc1ccc2c(c1)O/C(=C\c1ccncc1)C2=O, which inhibition is on record?
Answer: 7.7%

Question: With COC(=O)CS(=O)(=O)c1cc([N+](=O)[O-])ccc1NC(=O)OC as the compound, how does the inhibition read?
Answer: 13.9%

Question: Which inhibition does the source give for CCOC(=O)c1ccccc1N/C=C1\CCCCC1=O here?
Answer: -11.5%

Question: How did the inhibition turn out when CCC(=O)Nc1ccc(S(=O)(=O)NCc2ccco2)cc1 was run?
Answer: -9.3%

Question: With CCOC(=O)c1ccc(NC(=O)c2n[nH]c(=O)c3ccccc23)cc1 as the compound, how does the inhibition read?
Answer: -0.1%

Question: How did the inhibition turn out when COc1cc(OC)c(C2CC(=O)N3CN(c4ccc(C)cc4)CSC3=C2C#N)cc1OC (configuration not stated) was run?
Answer: 28.2%

Question: For COc1ccc(C(=O)Cn2c(Br)nc3c2c(=O)n(C)c(=O)n3C)cc1, which inhibition is on record?
Answer: -3%

Question: Which inhibition does the source give for Clc1ccc(CSc2ncnc3nc[nH]c23)cc1 here?
Answer: 3.6%

Question: For O=c1[nH]c(Cc2ccccn2)nc2scc(-c3ccccc3Cl)c12, which inhibition is on record?
Answer: -108%

Question: CCOC(=O)N1CCN(C(=O)c2ccc(CN(c3ccccc3)S(C)(=O)=O)cc2)CC1 was tested. Which inhibition did it give?
Answer: -4.3%

Question: Which inhibition does the source give for CCCc1nc2c(sc3nc4c(cc32)COC(C)(C)C4)c(=O)n1CCN(C)C here?
Answer: 50.8% (active)

Question: For COC(=O)C(CCSC)NC(=O)CNS(=O)(=O)c1ccc(Br)cc1 (configuration not stated), which inhibition is on record?
Answer: -7.6%

Question: Which inhibition does the source give for Cc1c(Cl)c([N+](=O)[O-])nn1CC(=O)Nc1ccc2c(c1)OCO2 here?
Answer: -4.5%

Question: How did the inhibition turn out when Cc1cc(C(=O)COc2cccnc2[N+](=O)[O-])c(C)n1Cc1cccs1 was run?
Answer: 64.4% (active)

Question: CC(=C/c1ccco1)/C=N/NC(=O)CSc1nnc(SCc2ccc(C)cc2)s1 was tested. Which inhibition did it give?
Answer: 49.4%

Question: For O=C(COC(=O)c1cc(S(=O)(=O)N2CCOCC2)cs1)c1ccccc1, which inhibition is on record?
Answer: 11.5%

Question: CCc1ccc(O)c(N=Cc2cccc(C)c2O)c1 was tested. Which inhibition did it give?
Answer: 17.4%

Question: Which inhibition does the source give for COc1ccc(Nc2ccccc2N)cc1 here?
Answer: 3.8%

Question: How did the inhibition turn out when Cc1cccc(N2CCN(C(=O)c3ccc(CNc4c(N5CCC(C)CC5)c(=O)c4=O)cc3)CC2C)c1 (configuration not stated) was run?
Answer: 4.9%

Question: With Cc1cc(=O)n(CCCO)c(O)c1C#N as the compound, how does the inhibition read?
Answer: 37.6%

Question: Which inhibition does the source give for CC(=O)NC(Cc1cc(C)ccc1C)C(=O)N1CCN(C(=O)c2ccccc2Br)CC1 (configuration not stated) here?
Answer: -3.4%

Question: For COc1ccc2c(c1)-c1nc(NC(=O)c3cccs3)sc1CC2, which inhibition is on record?
Answer: -22.3%

Question: COc1ccc(CNC(=O)C(OC(=O)c2nsc(Cl)c2Cl)C(C)C)cc1 (configuration not stated) was tested. Which inhibition did it give?
Answer: 14.4%

Question: Which inhibition does the source give for Cc1cccc(C(=O)Oc2ccccc2-c2nnco2)c1 here?
Answer: -9.6%

Question: With Cc1cccc(C(=O)NCCc2nnc(SCC(=O)Nc3nc(C)cs3)n2C)c1 as the compound, how does the inhibition read?
Answer: 4%

Question: Which inhibition does the source give for CCOc1ccc(C(NC(=O)/C=C/c2ccco2)c2ccc(OC)c(OC)c2)cc1 (configuration not stated) here?
Answer: 10.3%

Question: How did the inhibition turn out when Cc1cc(N2CCCCC2)ccc1[N+](=O)[O-] was run?
Answer: 44.8%

Question: With O=C1NC(Cc2ccccc2)C(=O)N1Cc1cc([N+](=O)[O-])cc2c1OCOC2 (configuration not stated) as the compound, how does the inhibition read?
Answer: -4.9%

Question: Which inhibition does the source give for CC1CCN(c2cc(N(C)CCO)c([N+](=O)[O-])c3nonc23)CC1 here?
Answer: 50.7% (active)

Question: How did the inhibition turn out when O=C(C[n+]1ccccc1)N/N=C/c1cccs1 was run?
Answer: -14%

Question: With CCNC(=S)N/N=C/c1ccccc1[N+](=O)[O-] as the compound, how does the inhibition read?
Answer: -1.5%

Question: With COc1ccc(C(=O)/C=C/c2ccccc2)c(OC)c1 as the compound, how does the inhibition read?
Answer: 1.9%

Question: Which inhibition does the source give for N#CCC(=O)N/N=C/c1ccc(OC2CSC2)cc1 here?
Answer: 6.6%

Question: For CC(C)(C)C(=O)NC(Nc1cccc2cccnc12)C(Cl)(Cl)Cl (configuration not stated), which inhibition is on record?
Answer: 60.1% (active)

Question: For COc1ccc(OC)c(-c2nnc(NC(=O)C(C)Sc3nncn3C)s2)c1 (configuration not stated), which inhibition is on record?
Answer: 91.6% (active)
